Screens (PubChem BioAssay)
KCNQ2 inh – KCNQ2 (rat) channel inhibition | O88943 | CHO-K1 KCNQ2, FluxOR thallium flux, 20 min; stronger effect = lower value | B-score at 10 µM | 310,000 tested, 1.1% active | AID 2156;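 active means fluorescence ratio B-score at most minus 3 library SDs, with starting brightness B-score within 2 library SDs, cut at about -5.5 in these data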
KCNQ2 pot – KCNQ2 (rat) channel potentiation. CHO-K1 KCNQ2, FluxOR thallium flux fluorescence; stronger effect = higher value. B-score at 10 µM. 310,000 tested, 0.54% active;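 active means fluorescence ratio B-score at least 3 SD of library B-scores, with initial fluorescence B-score within 3 of them, cut at about 5.3 in these data; same plate scores as AID 2156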;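 further: B-score of peak minus minimum over baseline fluorescence ratio after K+ and Tl+ stimulus; positive B-score means potentiation of KCNQ2 with more thallium influx and brighter signal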
KCNQ2 block conf – rat KCNQ2 channel inhibition, confirmatory screen | shares compounds with KCNQ2 inh | AID 493025 | 1,000 tested, 57% active | KCNQ2-expressing cells, thallium flux; stronger effect = lower value | activity change, negative = inhibition, % at 10 µM;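 further: 0% = vehicle wells and values are ratio percent relative to vehicle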
KCNQ1 spec – selectivity of KCNQ2 inhibitors against human KCNQ1. shares compounds with KCNQ2 inh. KCNQ1-expressing cells, FluxOR thallium flux fluorescence; stronger effect = lower value. activity change, negative = inhibition, % at 10 µM. 1,000 tested, 15% active;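 active means activity change at least 3 SD of negative controls below their mean in both duplicate wells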;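 further: CHO cells stably transfected with KCNQ1 and depolarized by potassium stimulus; peak minus minimum fluorescence over baseline after thallium addition; 0% = vehicle negative control and -100% = blank without thallium stimulus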
Target sequence (P51787 whole entry, looked up): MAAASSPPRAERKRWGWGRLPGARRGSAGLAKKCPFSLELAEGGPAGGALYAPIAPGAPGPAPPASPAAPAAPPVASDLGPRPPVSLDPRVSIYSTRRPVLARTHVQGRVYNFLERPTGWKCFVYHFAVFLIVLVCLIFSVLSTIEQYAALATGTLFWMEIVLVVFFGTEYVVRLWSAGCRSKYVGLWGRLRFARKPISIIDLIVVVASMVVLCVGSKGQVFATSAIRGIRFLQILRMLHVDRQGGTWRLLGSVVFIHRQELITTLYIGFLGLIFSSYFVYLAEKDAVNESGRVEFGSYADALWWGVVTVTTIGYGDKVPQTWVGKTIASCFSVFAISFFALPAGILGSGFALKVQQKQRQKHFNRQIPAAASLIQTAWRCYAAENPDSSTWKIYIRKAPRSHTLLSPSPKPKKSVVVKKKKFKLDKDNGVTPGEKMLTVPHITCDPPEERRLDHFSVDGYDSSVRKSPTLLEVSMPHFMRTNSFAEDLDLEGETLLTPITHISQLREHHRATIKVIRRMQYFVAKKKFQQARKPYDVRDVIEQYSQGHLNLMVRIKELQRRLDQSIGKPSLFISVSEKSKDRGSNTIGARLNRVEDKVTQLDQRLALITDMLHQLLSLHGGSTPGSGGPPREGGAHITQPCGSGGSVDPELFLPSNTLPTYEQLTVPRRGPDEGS
CHO parental ctr – activity in parental CHO cells lacking KCNQ2; shares compounds with KCNQ2 inh; thallium flux counter-screen; stronger effect = lower value; activity change, % at 10 µM; 1,000 tested, 14% active; AID 493029;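 further: 0% = vehicle negative controls with stimulus buffer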
KCNQ2 inh confirm – confirmation of rat KCNQ2 potassium channel inhibitors; shares compounds with KCNQ2 inh; KCNQ2-expressing cells, automated patch clamp current; calls only at 10 µM; 550 tested, 49% active; AID 588531
An asterisk follows results filed as active; i = inactive; / = no result given; + = active, no number. The list is not random: actives were taken first. Their share in the collection is about 1.6%. Unless noted, how the calls were made is not given here.

SMILES	KCNQ2 inh	KCNQ2 pot	others
Cc1ccc(NP(=O)(Nc2ccc(C)cc2)Oc2ccccc2)cc1	-7.1*	-7.1	KCNQ2 block conf=-31%*;KCNQ1 spec=i;CHO parental ctr=i;KCNQ2 inh confirm=+
O=C(Nc1ccc(Cl)cc1)O/N=C(\c1ccccc1)c1ccccn1	-7.7*	-7.7	KCNQ2 block conf=i;KCNQ1 spec=i;CHO parental ctr=i
O=C1NC(=O)C2(Cc3ccccc3N3CCCC32)C(=O)N1Cc1ccccc1 (stereo not drawn)	i	/
O=C(Cn1ncn2c(cc3cc(F)ccc32)c1=O)N1CCC2(CC1)OCCO2	i	1.2
Cc1cc(-c2ccccc2)cc(C)[n+]1Cc1ccccc1	i	1.8
Cc1nc(SCc2c(Cl)cccc2Cl)nc(OC(=O)N(C)C)c1C	i	/
CCC1(CC)C(=O)N(Cc2ccccc2)C(=O)N(Cc2ccccc2)C1=O	-8.2*	-8.2	KCNQ2 block conf=i;KCNQ1 spec=i;CHO parental ctr=i
Cc1cccc(-n2c(-c3ccccc3)nc3ccccc3c2=O)n1	i	/
COc1cccc(CNCCc2ccccc2)c1OC	i	1.7
Cc1nc2ccccc2c(=O)n1-c1ccc(Br)cn1	i	/
Nc1ccc(CCN2CCN(c3cccc(C(F)(F)F)c3)CC2)cc1	i	0.04
COc1ccccc1N1CCN(CCc2ccccc2)CC1	i	1.2
CC(=NCCN1CCCCC1)c1c(O)n(-c2ccc(Cl)cc2)c(=O)[nH]c1=O	i	0.24
O=P(Nc1ccccc1)(Nc1ccccc1)Oc1ccccc1	i	/
O=[N+]([O-])c1cccc(CN2CCN(Cc3ccc(Br)cc3)CC2)c1	i	/
Cc1c2cnn(CC(=O)N3CCC4(CC3)OCCO4)c(=O)c2c(C)n1Cc1cccc(Cl)c1	i	0.68
COc1cccc(-n2c(CN3CCN(C)CC3)nc3ccc([N+](=O)[O-])cc3c2=O)c1	i	/
Cc1cc([N+](=O)[O-])c(Cl)cc1NC(=O)C(C)C	i	0.97
CCOc1c(Cl)cc(CNC(C)C(O)c2ccccc2)cc1OC (stereo not drawn)	i	/
CC(=O)O[C@@H]1/C=C/[C@](C)(O)C[C@@H](C)C/C=C/[C@H]2[C@@H]3O[C@]3(C)[C@@H](C)[C@H]3[C@H](Cc4ccccc4)NC(=O)[C@@]312	i	2.7
Cc1cc(O)c2c3c(c(=O)oc2c1)CCC(C)C3 (stereo not drawn)	i	/
O=C1NC(=O)[C@]2(Cc3ccccc3N3CCN(c4ccccc4)CC32)C(=O)N1Cc1ccccc1 (stereo partly drawn)	-5.7*	-5.7
O=C(COc1ccc2ccc(=O)oc2c1)N1CCC(C(=O)O)(c2ccccc2)CC1	i	/
CCCc1nc2ccc(Br)cc2c(=O)n1-c1ccc([N+](=O)[O-])c(C(F)(F)F)c1	-6*	-6
Cc1ccc(-c2cc(-c3ccccc3)cc(-c3ccccc3)[n+]2-c2ccc(C(=O)O)cc2)cc1	i	/
SMILES	KCNQ2 inh	KCNQ2 pot	others
O=[N+]([O-])c1ccc2nc(N3CCNCC3)ccc2c1	i	/
CN[C@H]1C[C@H]2O[C@@](C)([C@H]1OC)n1c3ccccc3c3c4c(c5c6ccccc6n2c5c31)C(=O)NC4	i	9.3*
COc1ccc(-n2c(/C=C/c3ccc(O)cc3)nc3ccccc3c2=O)cc1	i	/
Cc1cnc(NC(=O)CN2CCCCC2)s1	i	0.02
COc1ccc(NC(c2ccccc2)P(=O)(Oc2ccccc2)Oc2ccccc2)cc1 (stereo not drawn)	-7*	-7	KCNQ2 block conf=-31%*;KCNQ1 spec=i;CHO parental ctr=i;KCNQ2 inh confirm=+
O=P(Nc1cccc(Cl)c1)(Oc1ccccc1)Oc1ccccc1	-5.6*	-5.6
COC(=O)C1=C(c2cccc(OC)c2OC)C[C@@H]2CC[C@H]1N2C(=O)NCc1ccco1	i	0.94
CN(C)C(=S)SSC(=S)N(C)C	-10*	-10	KCNQ2 block conf=i;KCNQ1 spec=i;CHO parental ctr=i
CCOC(=O)c1c(NC(=O)C(c2ccccc2)c2ccccc2)sc2c1C1CCN2CC1	-7.2*	-7.2
Oc1ccc(C2=CCNCC2)cc1O	i	/
CC(=O)NC(Cc1ccc(N(CCCl)CCCl)cc1)C(=O)NCC(=O)NCC(=O)O (stereo not drawn)	i	/
FC(F)(F)c1ccc2c(c1)N(CCCN1CCN(CCCl)CC1)c1ccccc1S2	-7*	-7	KCNQ2 block conf=-32%*;KCNQ1 spec=i;CHO parental ctr=i;KCNQ2 inh confirm=i
COc1ccc(CCNCc2ccccc2)cc1	i	1.3
CCC(=O)c1cn(Cc2ccccc2)c2ccccc12	i	2.1
CCOC(=O)C1(c2ccccc2)CCN(CC(=O)Nc2cccc3ccccc23)CC1	i	/
CCCCn1c(=O)c(C(=O)NC(C)c2ccccc2)c(O)c2ccccc21 (stereo not drawn)	-12*	-12	KCNQ2 block conf=i;KCNQ1 spec=i;CHO parental ctr=i
CC(C)(C)C(=O)NC1CCSC1=O (stereo not drawn)	i	1
NCCCCCC(=O)OC1N=C(c2ccccc2Cl)c2cc(Br)ccc2NC1=O (stereo not drawn)	i	0.72
O=P(Nc1ccccc1)(Nc1ccccc1)Oc1cccc(Cl)c1	-7.7*	-7.7	KCNQ2 block conf=i;KCNQ1 spec=i;CHO parental ctr=i
COc1ccc(NC(c2ccccc2F)P(=O)(Oc2ccccc2)Oc2ccccc2)cc1 (stereo not drawn)	i	/
O=C(Cn1ncc2c3ccccc3n(Cc3ccccc3F)c2c1=O)N1CCC2(CC1)OCCO2	i	16*
Cc1cccc(OP(=O)(Oc2ccccc2)OC(c2ccccc2)C(F)(F)F)c1 (stereo not drawn)	-6.5*	-6.5
COc1ccc(CNCCc2ccccc2F)c(OC)c1C	i	0.26
O=C(Nc1cccc2ccccc12)c1nn(C23CC4CC(CC(C4)C2)C3)cc1Br	-8*	-8	KCNQ2 block conf=-26%*;KCNQ1 spec=i;CHO parental ctr=i;KCNQ2 inh confirm=i
CCCCn1c(O)c(C(C)=Nc2ccc(C(=O)O)cc2)c(=O)[nH]c1=O	i	5.6*
COc1cc(CN2CC3CC(C2)c2cccc(=O)n2C3)cc(OC)c1OC (stereo not drawn)	i	0.5
